From PubChem BioAssay
Rows were chosen to be rich in hits. Some 5.4% of all compounds tested hit in one or more screens of this group.
IMPase Li cell = IMPase inhibition in cells with lithium potentiation. CHO-M1 cells, IP1 TR-FRET (IP-One), carbachol + lithium. Potency, µM (doses to about 59.4 µM), inactives show top-dose activity, negative = IMPase inhibition, usual class: inhibitors. hit rate 0.35% among 210,000;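 also: IP1 builds up when IMPase is blocked and the TR-FRET signal falls; potency is read from the fitted curve at half-maximal effect; plate controls were basal vehicle for no effect and high inhibitor control for full effect; nearly all actives have a fitted effect of over 50% in size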
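Lithium-sensitised IP1 accumulation assay; M1-expressing CHO cells treated 30 min at 37C with compound. Competitive antibody detection by time-resolved FRET followed a 10 min room-temperature lysis step.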
HPGD block = HPGD (human) dehydrogenase inhibition | P15428 | purified HPGD, NADH fluorescence kinetic, PGE2 substrate | Potency, µM, for inactives: top-dose activity change, negative = inhibition, usual class: inhibitors | hit rate 4.3% among 150,000; active = well fitted inhibition curve with a large enough effect, not every such curve was filed as active; inconclusive = small, poorly fitted or top-dose-only effect, or another doubt; inactive = no such curve, though single readings can be large or run the other way; also: potency is read from the fitted curve at half-maximal effect
Target sequence (P15428 whole entry, looked up): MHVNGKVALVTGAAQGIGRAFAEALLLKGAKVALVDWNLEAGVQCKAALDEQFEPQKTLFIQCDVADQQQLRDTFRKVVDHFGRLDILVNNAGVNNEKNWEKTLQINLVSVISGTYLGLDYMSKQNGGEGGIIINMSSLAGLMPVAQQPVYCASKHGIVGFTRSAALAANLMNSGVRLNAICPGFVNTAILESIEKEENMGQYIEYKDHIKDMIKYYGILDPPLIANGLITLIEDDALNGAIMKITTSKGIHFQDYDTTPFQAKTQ
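20 nM HPGD preincubated 15 min at room temperature with compound in 50 mM Tris-HCl pH 8, 0.01% Tween 20. Started with 1 mM NAD+ and 30 uM prostaglandin E2; NADH fluorescence (360/450 nm) read 5 times over 30-s intervals, last minus first.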
ALOX15B inhib = blocks human 15-lipoxygenase 2 activity; O15296; purified 15hLO-2, xylenol orange hydroperoxide absorbance; Potency, µM (doses to about 57.1 µM), without a hit: at the top dose activity change, negative = inhibition, actives largely listed as inhibitors; hit rate 0.56% among 110,000; AID 881; also: potency is read from the fitted curve at half-maximal effect; nearly all actives have a fitted effect of over 60% in size
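Purified human 15hLO-2 (50 nM final) preincubated with compounds 15 min at room temperature in 25 mM Hepes pH 7.5, 0.01% Triton X-100, then 45 uM arachidonic acid added for 90 min; hydroperoxide detected via ferrous/xylenol orange, 573/405 nm absorbance ratio.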
ALOX12 inhib = blocks human 12-lipoxygenase activity; P18054; purified 12-hLO, xylenol orange hydroperoxide absorbance; Potency, µM (titrated, usually from 57.1 µM), inactives show at the top dose activity change, negative = inhibition, hits mostly inhibitors; hit rate 0.12% among 150,000; AID 1452; also: potency is read from the fitted curve at half-maximal effect; nearly all actives have a fitted effect of over 55% in size
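Purified human 12hLO (150 nM final) was preincubated with compounds for 15 min at room temperature in 25 mM Hepes pH 7.0, 0.01% Triton X-100, then reacted with 40 uM arachidonic acid for 30 min. Hydroperoxide was detected with ferrous iron/xylenol orange.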
IMPase inh = cell-permeable inhibitors of inositol monophosphatase (IMPase) | AID 901 | CHO-M1 cells, IP1 accumulation, HTRF TR-FRET ratio | 120,000 tested, under 10 active | inhibition (IP1 accumulation), % at 46.1 µM | P97697; active = well fitted curve in the direction sought with a large enough effect in the signal ratio, not every such curve was filed as active; inconclusive = small, poorly fitted or top-dose-only effect, or a change in a side signal; inactive = no such curve, though single readings can be large or run the other way; the % refers to the signal ratio;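 also: cells stimulated with carbachol in lithium chloride buffer; plate controls were DMSO basal wells for no effect and reference inhibitor wells for full effect; higher means more IMPase inhibition seen as more IP1 and lower FRET ratio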
Target sequence (P97697 whole entry, looked up): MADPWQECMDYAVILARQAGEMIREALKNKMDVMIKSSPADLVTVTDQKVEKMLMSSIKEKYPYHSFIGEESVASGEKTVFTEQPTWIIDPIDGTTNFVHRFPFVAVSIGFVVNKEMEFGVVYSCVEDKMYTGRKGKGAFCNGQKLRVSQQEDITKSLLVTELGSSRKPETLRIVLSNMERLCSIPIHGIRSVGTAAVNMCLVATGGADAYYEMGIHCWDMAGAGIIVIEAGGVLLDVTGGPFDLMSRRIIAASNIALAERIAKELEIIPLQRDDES
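Elevated IP1 in lysates lowers TR-FRET signal (665/620 ratio and 620 channel reported). Cells were CHO-M1, given carbachol (50 uM as added) plus 50mM LiCl, pH 7.4, 30 min, 37C; compounds titrated up to 46 uM; AC50 by Hill equation.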
PNC inhibitor = perinucleolar compartment assembly inhibition. PC3M PTB-GFP, PNC prevalence imaging, 16 h; active compounds read low. activity change (PNC), negative = inhibition, % at 10 µM. hit rate 3.1% among 140,000. AID 2417;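 active = readout at or below -70, meaning at least 70% loss of cells showing the perinucleolar compartment, a nuclear body marking cancer cells; inconclusive = readout between -30 and a set limit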;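 also: plate controls were DMSO wells for no effect and camptothecin positive control wells for full effect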
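PC3M cells stably expressing PTB-GFP, 750–1000 cells/well, treated 16 h at 37 °C with compound (23 nl of library stock), in duplicate. After paraformaldehyde fixation and Hoechst stain, imaged at 20x; PNC prevalence scored by image analysis.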
Active calls of the source: *; ? = inconclusive; / = no result shown; [ ] = another dose, or the depositor's remark. Unless noted, calls follow the shape of the dose curve; as a rule, active = well fitted curve in the direction sought with a large enough effect; inconclusive = small, poorly fitted or top-dose-only effect, or another doubt; inactive = no such curve, though single readings can be large; an effect the other way counts as inactive or inconclusive. Unless noted, % is scaled to controls: 0 for no effect and ±100 for the full control effect.

SMILES | IMPase Li cell | HPGD block | ALOX15B inhib | ALOX12 inhib | IMPase inh | PNC inhibitor
COC(=O)[C@@H](NC(=O)N1CCc2nc(COc3ccccc3)c3c(c2C1)CO[C@@H](C)C3)C(C)C | -3% | -6% | / | 0%[11.4 µM] | / | /
COc1ccc(-c2nnc(SCC(=O)c3ccc([N+](=O)[O-])cc3)o2)cc1OC | / | / | / | / | 5 | /
CCc1nnc(NC(=O)c2ccc(S(=O)(=O)N3CCc4ccccc4C3)cc2)s1 | -5% | -13% | / | -2% | 0 | -85*
Cc1ccc(/C=C2/NC(=O)N(Cc3ccccc3)C2=O)o1 | 7% | 25µM* | / | -19% | / | -2
N#Cc1cc2c(nc1SCC1COc3ccccc3O1)CCC2 (centres undefined) | 18%[38.3 µM] | 25µM* | -6% | -4% | 16 | 17
O=C(O)c1cc(C(=O)O)nc(C(=O)O)c1 | -2% | -10% | 20%[11.4 µM] | -2%[11.4 µM] | / | /
Fc1ccc(-n2c(-c3ccc4ccccc4n3)n[nH]c2=S)cc1 | 3% | / | / | / | / | /
O=C(Cc1ccccc1)N1CCN=C1SCc1ccc([N+](=O)[O-])cc1 | / | / | / | -2% | -1 | -90*
Cc1c(Cl)cccc1NC(=S)NCc1ccccc1Cl | 16% | 22µM* | / | 10µM* | / | 12
CCOc1ccccc1NC(=O)COC(=O)/C=C/c1ccc(OC)c(OC)c1 | 20% | / | / | / | / | /
CCCCC/C=C\C/C=C\C/C=C\C/C=C\CCCCCC(N)=O | 14% | -6% | / | 2% | / | /
CC(C)(C)c1nnc2sc(SCC(=O)c3ccccc3)nn2c1=O | 17%[38.3 µM] | -22% | -8% | -3% | 2 | 16
COc1ccc(-n2c(SCC#N)nnc2-c2ccc(NS(=O)(=O)c3ccc(C)cc3)cc2)cc1 | -2%[38.3 µM] | 14µM* | -16% | -24% | 10 | ?
Oc1c(C(O)(c2ccccc2)c2ccc3ccccc3c2O)ccc2ccccc12 | 3% | ? | -29%[11.4 µM] | -10%[11.4 µM] | / | /
CN(c1ccc(C(=O)Nc2nccs2)cc1)S(=O)(=O)c1ccccc1 | 12% | 8.9µM* | 38% | -6% | 14 | -17
O=C(CSc1ccccc1)NCc1ccco1 | 5% | 28µM* | / | -6% | 2 | -5
COc1ccc(OC)c(N(CC(=O)Nc2ccc3c(c2)OCO3)S(=O)(=O)c2ccccc2)c1 | 52%[38.3 µM] | 32µM* | -4%[11.4 µM] | -3% | -15[1.84 µM] | 8
COC(=O)c1ccccc1NC(=O)CSc1nnc(Cc2ccc(Cl)cc2)o1 | 21%[38.3 µM] | 28µM* | 5%[2.29 µM] | -1% | 13 | ?
Cc1ccc(C)c(OCCn2cc(/C=C(\C#N)C(=O)NCc3ccco3)c3ccccc32)c1 | 11% | 18% | / | 0% | / | -86*
CCOC(=O)c1c(CN2CCOCC2)n(-c2ccccc2)c2cc(Br)c(OC)cc12 | 37%[38.3 µM] | -12% | 11% | -4% | -3 | -92*
Cc1ccc(-c2nc3ncccn3c2Nc2ccc3c(c2)OCO3)o1 | 35% | -20% | / | -5% | 19 | -119*
COC(=O)[C@H](COC(C)(C)C)NC(=O)O[C@@H]1C(=O)c2cc(Br)ccc2O[C@H]1c1cccc(OC)c1 | 9% | -9% | / | / | / | /
Cn1c(Cl)cnc1C1CC(=O)c2cc(Cl)ccc2O1 (centres undefined) | 9% | ? | -27% | -14% | 10 | -112*
CC(=O)N1CCCc2cc(S(=O)(=O)N(C)Cc3ccccc3)ccc21 | 16%[38.3 µM] | 32µM* | -2% | -8% | 2 | 5
Cc1cc(SC#N)cc(C)c1NC(=O)CCl | -11% | ? | / | 0% | -10 | -115*
SMILES | IMPase Li cell | HPGD block | ALOX15B inhib | ALOX12 inhib | IMPase inh | PNC inhibitor
COc1ccc(S(=O)(=O)Cc2ccc(C(=O)N3CCC(C(N)=O)CC3)o2)cc1 | -2%[38.3 µM] | -8% | 3% | 7% | -4 | -85*
COc1ccc(NS(=O)(=O)c2ccc(-n3nnc4ccccc43)c([N+](=O)[O-])c2)cc1 | -12%[38.3 µM] | -24% | -11% | -11% | -1 | 23
C/C=C1\C(=O)C[C@H]2[C@@H]3CCC4=CC(=O)CC[C@]4(C)[C@H]3CC[C@]12C | 18% | -5% | -10% | -14% | / | /
CCCn1c(SCC(=O)N2CCCCC2)nnc1-c1ccccn1 | 7% | / | / | / | / | /
CCOC(=O)c1c(-c2ccccc2)oc2ccc(NS(=O)(=O)c3ccc(C)cc3)cc12 | / | / | / | / | -12 | /
C/C(=N\NC(=O)c1ccccc1)c1cc2cc([N+](=O)[O-])ccc2oc1=O | 4% | 25µM* | / | -4% | -1 | ?
CN(CC(=O)N1CCCCC1)S(=O)(=O)c1cccc2cccnc12 | -3%[38.3 µM] | 16µM* | 0% | -3% | 3 | 13
O=C(CC1N=C2c3ccccc3N=C(SCC(=O)Nc3cccc(C(F)(F)F)c3)N2C1=O)NCc1cccs1 (centres undefined) | / | / | / | / | 8 | /
CCN(CC(=O)NCc1cccs1)S(=O)(=O)c1cccc(C(C)=O)c1 | -1%[38.3 µM] | -10% | -2% | -5% | 7 | -83*
CCCCCC(=O)NC(=S)NNC(=O)CC | 23%[38.3 µM] | -8% | 41% | -5% | 3 | -9
COc1ccc(NC(=O)c2ccco2)cc1NC(=O)COc1ccccc1Cl | / | / | / | / | 2 | /
CC1=NN(Cc2ccccc2)C(=O)C1C(c1ccc(Cl)cc1)C(C#N)C#N (centres undefined) | 3% | 28µM* | / | -4% | / | -14
C=C(C)COc1ccc(-c2[nH]ncc2Oc2ccccc2OCC)c(O)c1 | 14%[38.3 µM] | 18µM* | 22% | ? | 12 | -117*
Cc1ccc(-n2nc(-c3cccs3)cc2C(=O)NCC2CCCO2)c(C)c1 (centres undefined) | 12% | 1µM* | -22% | -6% | 0 | 18
CCCCN1C(=O)Nc2ccccc2S1=O (centres undefined) | -2% | 16µM* | / | 2% | / | -87*
Cc1ccc(S(=O)(=O)NNC(=O)c2cccs2)c(C)c1 | -10% | 2% | / | -1% | / | -8
O=c1c(CCc2ccccc2)nc2cnc(N3CCOCC3)nc2n1C1CC1 | -9% | / | -6% | / | / | /
COCC1=C2c3ccccc3[C@@H]3CNC(=O)C3(C(=O)OC)C[C@@H]2n2c(=O)n(-c3ccccc3)c(=O)n2C1 (some centres undefined) | 7% | -17% | / | 2% | / | /
N#Cc1c(-n2ncnc2-c2cccc(Cl)c2)sc2c1CCCCC2 | / | / | / | / | 1 | /
CC1(C)CC(=O)C(C(c2cccc(O)c2O)C2C(=O)CC(C)(C)CC2=O)C(=O)C1 | 10% | -2% | 1%[11.4 µM] | -14%[11.4 µM] | / | /
Cc1ccc(C(C2=C(O)CC(C)(C)CC2=O)C2C(=O)CC(C)(C)CC2=O)s1 (centres undefined) | -3%[38.3 µM] | 3.2µM* | -18% | -15% | -2 | -12
COc1ccc(-c2nn3c(-c4ccccn4)nnc3s2)cc1OC | 5% | -10% | / | 1% | 8[0.0738 µM] | -10
Cc1ccc(-c2cc(C(=O)N/N=C/c3c(C)nn(-c4ccccc4)c3C)n[nH]2)s1 | 13% | ? | / | 1% | -2 | -115*
Cc1c(C(=O)N2CCCCC2)sc(NC(=O)C2CC2)c1C#N | -1%[38.3 µM] | 14µM* | 13% | -3% | -9 | 25
O=C(NCCOc1nc(N2CCCCC2)nc(N2CCOCC2)n1)Nc1ccccc1 | 30%[38.3 µM] | -8% | -4% | -1% | 6 | -107*
